# Assay results reported in PubChem BioAssay AID2284108 (EPA ToxCast).
# The source made the active and inactive calls. How the source made its calls: active means hit-call score of the fitted dose curve at least 0.9, where 1 is the maximum; inactive means score below 0.9.
# Molecular target: human Src Tyrosine Kinase, SRC (gene 6714) (UniProt P12931)
# Experiment: ERF_FR_ENZ_hSRC: Eurofins (ERF) Enzymatic Radiometric [Km ATP] KinaseProfiler LeadHunter Assay for human Src Tyrosine Kinase
# Protocol: ERF_FR_ENZ_hSRC is a biochemical, single-readout assay that uses extracted gene-proteins in a cell-free assay. Measurements were taken 0.16 hour after chemical dosing in a 96-well plate. See Src Human TK Kinase Enzymatic LANCE Assay [Km ATP], Cerep.ERF_FR_ENZ_hSRC is an assay component calculated from the ERF_FR_ENZ_hSRC assay. It is designed to measure enzyme activity using a type of enzyme reporter as detected by fluorescence intensity with LANCE technology.Data from the assay component ERF_FR_ENZ_hSRC was analyzed at the assay endpoint, ERF_FR_ENZ_hSRC, in the positive analysis fitting direction relative to DMSO as the negative control and baseline of activity. Using a type of enzyme reporter, loss-of-signal activity can be used to understand changes in enzymatic activity as they relate to gene SRC. To generalize the intended target to other relatable targets, this assay endpoint is annotated to the kinase intended target family, where the subfamily is non-receptor tyrosine kinase.
# c-Src (h) is incubated with 8 mM MOPS pH 7.0, 0.2 mM EDTA, 250 uM […] (Cdc2 peptide), 10 mM MgAcetate and [gamma-33P]-ATP (specific activity and concentration as required). The reaction is initiated by the addition of the Mg/ATP mix. After incubation for 40 minutes at room temperature, the reaction is stopped by the addition of phosphoric acid to a concentration of 0.5%. […]
# Chain of human Src Tyrosine Kinase, SRC (gene 6714) (P12931 whole entry, looked up): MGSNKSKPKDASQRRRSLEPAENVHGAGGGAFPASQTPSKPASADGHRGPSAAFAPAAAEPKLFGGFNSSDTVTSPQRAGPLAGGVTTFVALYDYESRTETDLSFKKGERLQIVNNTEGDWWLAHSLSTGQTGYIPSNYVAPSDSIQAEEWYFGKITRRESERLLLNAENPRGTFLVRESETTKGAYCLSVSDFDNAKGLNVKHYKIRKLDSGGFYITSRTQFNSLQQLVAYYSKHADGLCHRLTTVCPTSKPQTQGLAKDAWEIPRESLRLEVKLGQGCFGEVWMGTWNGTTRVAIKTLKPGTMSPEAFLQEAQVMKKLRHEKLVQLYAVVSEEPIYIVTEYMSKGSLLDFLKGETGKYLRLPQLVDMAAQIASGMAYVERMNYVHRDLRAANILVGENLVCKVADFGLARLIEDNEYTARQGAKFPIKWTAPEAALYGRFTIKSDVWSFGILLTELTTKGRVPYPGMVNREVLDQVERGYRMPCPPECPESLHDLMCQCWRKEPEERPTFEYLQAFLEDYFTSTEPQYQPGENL
row,SMILES,outcome
1,O=C(/C=C/c1ccc(O)cc1)CC(=O)/C=C/c1ccc(O)cc1,inactive
